In PubChem BioAssay AID504332 (National Center for Advancing Translational Sciences (NCATS), 2011):
The whole screen tested about 350,000 compounds, of which about 31,000 (8.9%) were called active. Entries that show only a call come without a potency. Roughly 15% stayed inconclusive and do not appear here. Calls follow the shape of the dose curve; as a rule, active = well fitted inhibition curve with a large enough effect; inconclusive = small, poorly fitted or top-dose-only effect; inactive = no such curve, though single readings can be large or run the other way. Only a selection was taken, and actives are over-represented in it overall.

What follows are compounds tested against Histone-lysine N-methyltransferase EHMT2 (Homo sapiens) (UniProt Q96KQ7) (assay: qHTS Assay for Inhibitors of Histone Lysine Methyltransferase G9a). Conditions: G9a H3K9 monomethylation, AlphaScreen, 2 h; series mostly up to 59 µM.
Sequence of Histone-lysine N-methyltransferase EHMT2 (Homo sapiens) (Q96KQ7 913-1193 limits assumed): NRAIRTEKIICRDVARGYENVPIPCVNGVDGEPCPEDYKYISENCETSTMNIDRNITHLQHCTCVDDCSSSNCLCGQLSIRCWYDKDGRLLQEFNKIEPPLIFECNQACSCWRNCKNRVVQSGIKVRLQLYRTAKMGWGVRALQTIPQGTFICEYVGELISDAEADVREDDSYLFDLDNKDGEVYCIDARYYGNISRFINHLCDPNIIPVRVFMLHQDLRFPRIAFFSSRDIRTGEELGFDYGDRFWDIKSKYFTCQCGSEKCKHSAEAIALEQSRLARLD
Summary of the method: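 G9a (20 nM) preincubated 15 min RT with compounds, then 500 nM biotinylated H3K9 peptide and 20 uM SAM added; 2 h RT reaction. Monomethyl-H3K9 product detected by AlphaScreen with anti-H3K9me1 antibody, streptavidin donor and anti-rabbit IgG acceptor beads.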
Also: nearly all actives have a fitted effect of over 75% in size.
Potency is read from the fitted curve at half-maximal effect.

**Q.** How did the Potency turn out when `CC1CCN(C(=O)COC(=O)CCC(=O)c2cccs2)CC1` was run?
**A.** inactive

**Q.** `CCOc1ccc(N(C(=O)c2snc(C(N)=O)c2N)C(C(=O)NCC2CCCO2)c2c[nH]c3ccccc23)cc1` (configuration not stated) was tested. Which Potency did it give?
**A.** 39.8 µM (active)

**Q.** How did the Potency turn out when `Cc1ccc(Cl)cc1NC(=O)CN1CCN(S(=O)(=O)N2CCOCC2)CC1` was run?
**A.** inactive

**Q.** `CCS(=O)(=O)N1CCC(n2c(C)nc3cccnc32)CC1` was tested. Which Potency did it give?
**A.** inactive

**Q.** How did the Potency turn out when `COC(=O)c1ccccc1N=Nc1c(C)[nH][nH]c1=O` was run?
**A.** inactive

**Q.** How did the Potency turn out when `Cc1cccc(N2CCN(S(=O)(=O)c3ccc4[nH]c5c(c4c3)CCCCC5)CC2)c1C` was run?
**A.** inactive

**Q.** For `C/C(=N/OC(=O)c1ccc(Br)cc1)c1ccc(C)cc1`, which activity, negative = inhibition is on record?
**A.** 20.4% [at 102 µM] (inactive)

**Q.** How did the Potency turn out when `CCc1cc2c(-c3ccccc3)cc(=O)oc2c2c1OCN(Cc1ccc(C)cc1)C2` was run?
**A.** inactive

**Q.** With `NS(=O)(=O)c1ccc(CNC(=O)c2cccc(S(=O)(=O)N3CCc4ccccc43)c2)cc1` as the compound, how does the activity, negative = inhibition read?
**A.** 15.2% [at 2.33 µM] (inactive)

**Q.** With `C=CCC1(C#N)C(=S)NC(C)=C(C(=O)OCC)C1c1ccccc1` (configuration not stated) as the compound, how does the activity, negative = inhibition read?
**A.** 1.33% [at 102 µM] (inactive)

**Q.** `Cc1ccc(Cl)cc1N1CCN(C(=O)CN2C(=O)COc3ccc(S(=O)(=O)N4CCOCC4)cc32)CC1` was tested. Which Potency did it give?
**A.** inactive

**Q.** `CCc1nc2cccnc2n1-c1ccc(C(=O)O)cc1` was tested. Which Potency did it give?
**A.** 35.5 µM (active)

**Q.** Which Potency does the source give for `O=C(CN1C(=O)S/C(=C\c2ccccc2Cl)C1=O)NC1C=CS(=O)(=O)C1` (configuration not stated) here?
**A.** inactive

**Q.** For `CCCOc1ccc(C(=O)NCCc2ccccc2)cc1`, which Potency is on record?
**A.** inactive

**Q.** Which Potency does the source give for `COc1cccc(OCC(O)CNC(=O)c2oc3c(C)c(C)ccc3c2C)c1` (configuration not stated) here?
**A.** inactive

**Q.** How did the Potency turn out when `Cc1ccc(C(=O)c2c(NC(=O)c3ccccc3)sc(C)c2C)cc1` was run?
**A.** 8.91 µM (active)

**Q.** With `O=C(Cn1c(=S)nc2ccccn21)N1CCc2ccccc2C1` as the compound, how does the Potency read?
**A.** 12.6 µM (active)

**Q.** Which Potency does the source give for `COc1ccc(OC)c(Nc2nc(-c3ccc(O)c(O)c3)cs2)c1` here?
**A.** 3.98 µM (active)

**Q.** Which Potency does the source give for `Cc1nn(Cc2ccccc2)c(C)c1C(=O)NCCN1C(=O)S/C(=C\c2ccc(F)cc2)C1=O` here?
**A.** inactive

**Q.** How did the activity, negative = inhibition turn out when `CN(CCc1ccccn1)C(=O)c1ccc(OC2CCN(CCc3ccccc3)CC2)cc1` was run?
**A.** 21.6% [at 102 µM] (inactive)

**Q.** `COc1ccc(Br)cc1/C=N/NC(=O)c1cccc(S(=O)(=O)N2CCOCC2)c1` was tested. Which Potency did it give?
**A.** inactive

**Q.** For `O=C(NC1CCCC1)c1cc(-c2ccccc2)on1`, which Potency is on record?
**A.** inactive

**Q.** `COc1ccc(C(=O)Nc2ccc(CN3CCOCC3)cc2)cc1` was tested. Which activity, negative = inhibition did it give?
**A.** 39.7% [at 12.7 µM] (inactive)

**Q.** For `CCOC(=O)c1ccc(N2C(=O)c3[nH]nc(-c4ccccc4)c3C2c2ccc(C(C)C)cc2)cc1` (configuration not stated), which Potency is on record?
**A.** inactive

**Q.** For `COC(=O)c1sc(=S)n(-c2ccc(Cl)cc2)c1C`, which Potency is on record?
**A.** inactive

**Q.** With `COc1ccc(N2C(=O)C3CCCN3C2c2cccc(OC)c2)cc1` (configuration not stated) as the compound, how does the Potency read?
**A.** inactive

**Q.** `CC1CN(C(=S)Nc2ccc(Br)cc2Cl)CC(C)O1` (configuration not stated) was tested. Which Potency did it give?
**A.** inactive
